{"source": "PubChem BioAssay (Tox21)", "note": "Records with an inconclusive call do not appear. Values without a mark were called inactive. Calls come from the whole dose curve; as a rule, active = well fitted activation curve with a large enough effect in the repeat runs; inconclusive = weak or mixed curves; inactive = flat fitted curve, though single readings scatter. % is set by controls: 0 for no effect and ±100 for the full control effect."}
{"experiment": "Caspase-3/7 induction in HepG2 cells by small molecules, qHTS assay (AID 1346978); note: nearly all actives have a fitted effect of over 15% in size", "details": "HepG2 caspase-3/7 activation, Caspase-Glo luminescence, 17 h; series mostly up to 92.4 µM; caspase activation: at the top concentration", "method_in_brief": "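Caspase-3/7 induction was measured by Caspase-Glo 3/7 luminescence (30 min, room temperature) after a 17 hr compound exposure of wild-type HepG2 cells seeded at 2,000 per well and pre-incubated 5 hr.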"}
{"compound": "NCCNC(=O)c1ccc(Cl)cn1", "caspase activation": "-2.46% [at 42.5 µM]"}
{"compound": "CC1CCN(CCCC(=O)c2ccc(F)cc2)CC1", "caspase activation": "0.394% [at 42.5 µM]"}
{"compound": "OCCN1C[C@H](O)[C@@H](O)[C@H](O)[C@H]1CO", "caspase activation": "0.247% [at 42.5 µM]"}
{"compound": "CCCCCCC(CCCCCCCCCCC(=O)OCC(COC(C)=O)OC(C)=O)OC(C)=O", "note": "(centres undefined)", "caspase activation": "1.7% [at 42.5 µM]"}
{"compound": "NC(=O)CCCCC1CCSS1", "note": "(centres undefined)", "caspase activation": "-1.46% [at 42.5 µM]"}
{"compound": "COc1cc(O)cc(O)c1", "caspase activation": "-0.175% [at 42.5 µM]"}
{"compound": "C#CC(O)C(CC)CCCC", "note": "(centres undefined)", "caspase activation": "-0.779%"}
{"compound": "O=C1OC(=O)c2cc([N+](=O)[O-])ccc21", "caspase activation": "-2%"}
{"compound": "COCCOC(=O)CC#N", "caspase activation": "0.155%"}
{"compound": "c1ccc(CCCc2ccccn2)cc1", "caspase activation": "-0.429%"}
{"compound": "CNc1ncnc2nc[nH]c12", "caspase activation": "0.512%"}
{"compound": "N#CCN(CC#N)CCN(CC#N)CC#N", "caspase activation": "-1.14%"}
{"compound": "Nc1nc2c(ncn2CCC(CO)CO)c(=O)[nH]1", "caspase activation": "0.638% [at 42.5 µM]"}
{"compound": "CCCCCCCCCCCCI", "caspase activation": "-1.24%"}
{"compound": "CCC(C)OC(=O)N1CCCCC1CCO", "note": "(centres undefined)", "caspase activation": "0.234%"}
{"compound": "CC(C)(C)C(=O)/C=C/c1ccc(Cl)cc1", "caspase activation": "-0.321%"}
{"compound": "CC(C)(C)N(CCO)CCO", "caspase activation": "1.67%"}
{"compound": "C=CC(=O)OCCCCCC", "caspase activation": "-0.0135%"}
{"compound": "NS(=O)(=O)c1cc2c(cc1C(F)(F)F)NC(Cc1ccccc1)NS2(=O)=O", "note": "(centres undefined)", "caspase activation": "0.212% [at 42.5 µM]"}
{"compound": "CC1=CC(=O)CCC1", "caspase activation": "0.566%"}
{"compound": "CCCc1ccc(N)cc1", "caspase activation": "-0.235%"}
{"compound": "COc1cccc(Br)c1", "caspase activation": "-0.163%"}
{"compound": "CC(C)(O)Cc1ccccc1", "caspase activation": "1.41%"}
{"compound": "CCN(CC)C(=O)c1ccc(O)c(OC)c1", "caspase activation": "2.67% [at 42.5 µM]"}
{"compound": "CCO[Si](C)(OCC)OCC", "caspase activation": "0.319%"}
{"compound": "COC(=O)CCCCCCCCC(=O)OC", "caspase activation": "-1.22%"}
{"compound": "CCC(=O)Nc1cccc(N)c1", "caspase activation": "0.0506%"}
{"compound": "Nc1cc(C(Cl)=C(Cl)Cl)c(S(N)(=O)=O)cc1S(N)(=O)=O", "caspase activation": "-1.65% [at 42.5 µM]"}
{"compound": "CCCCCCCCCCCCCCCCCC(=O)OCCCCCCCCCCCCCC(C)C", "caspase activation": "0.0026%"}
